Assay outcomes deposited in PubChem BioAssay by The Scripps Research Institute Molecular Screening Center.
SF-1 inh: SF-1 (human) inhibition. Q13285. 65,000 tested, 0.55% active. CHO-K1 Gal4-SF-1 LBD luciferase reporter. inhibition, % at 10 µM. AID 525;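 active = inhibition above the mean inhibition of all tested compounds plus 3 SD, cut at about 48% in these data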
Target sequence (Q13285 whole entry, looked up, the tested form may be a part): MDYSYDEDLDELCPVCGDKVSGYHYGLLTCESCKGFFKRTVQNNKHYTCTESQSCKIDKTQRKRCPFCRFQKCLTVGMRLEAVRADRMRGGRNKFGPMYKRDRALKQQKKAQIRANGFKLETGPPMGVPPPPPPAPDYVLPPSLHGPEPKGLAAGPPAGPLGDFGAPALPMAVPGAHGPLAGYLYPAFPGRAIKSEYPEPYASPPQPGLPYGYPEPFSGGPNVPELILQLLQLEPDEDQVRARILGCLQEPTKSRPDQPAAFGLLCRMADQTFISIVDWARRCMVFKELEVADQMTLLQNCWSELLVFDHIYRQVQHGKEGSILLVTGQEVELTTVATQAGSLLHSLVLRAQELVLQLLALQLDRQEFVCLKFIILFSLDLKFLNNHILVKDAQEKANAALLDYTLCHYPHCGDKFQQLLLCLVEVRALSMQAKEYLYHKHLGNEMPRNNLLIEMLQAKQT
A number is an active result; i = inactive. Shown is part of a subset that was picked to be rich in hits.

SMILES	SF-1 inh
COC(=O)c1cc(OC)c(OC)cc1NC(=O)CSc1nnnn1Cc1ccccc1	i
CCCCOC(=O)C(C)c1c(C)[nH]c(=S)[nH]c1=O (configuration not stated)	i
COc1cc(C2C(C#N)=C(N)Oc3cc(N)ccc32)cc(OC)c1OC (configuration not stated)	63
O=C(NCC(c1cccnc1)N1CCN(c2ccc(F)cc2)CC1)c1ccc2c(c1)OCO2 (configuration not stated)	i
CCOC(=O)CSc1ccc2nnc(-c3cccnc3)n2n1	i
C=CCNC(=O)CN(c1ccc(F)cc1)S(=O)(=O)c1ccc(OC)cc1	i
Cc1cc(=O)[nH]c(N2CCN(Cc3ccccc3)CC2)n1	i
COC1(OC)N=C(N)C2(C#N)C(c3cccc(Oc4ccccc4)c3)C12C#N (configuration not stated)	i
CCOC(=O)c1sc(NC(=O)c2ccc3ncsc3c2)nc1C	i
COC(=O)Nc1ccc(S(=O)(=O)N2c3ccccc3CCC2C)cc1 (configuration not stated)	i
CC1CCN(CCCNC(=O)c2ccc(CS(=O)(=O)Cc3ccccc3F)o2)CC1	i
COc1ccc(C(c2sc3nc(C)nn3c2O)N2CCC3(CC2)OCCO3)cc1 (configuration not stated)	i
CC(=O)c1c(C(C)=O)c(C)n(-c2nc(-c3ccccc3)c(C)s2)c1C	i
O=C(NCCCN1CCCCCC1)c1ccc2c(c1)NC(=O)C(N1CCOCC1)S2 (configuration not stated)	i
Cc1cccc(-n2ncc3c(NCc4ccccc4)ncnc32)c1	i
CCSc1nnc(NC(=O)c2ccccn2)s1	55
Nc1nc(-c2ccc3c(c2)OCCO3)cs1	i
CSc1nnc(-c2ccc(S(=O)(=O)N3CCOCC3)cc2)n1CC1CCCO1 (configuration not stated)	i
O=S(=O)(c1ccccc1)c1cccc(S(=O)(=O)N2CCCCC2)c1	i
CC1CCN(C(=O)c2ccc(NC(=O)C3CCCO3)cc2)CC1 (configuration not stated)	i
CCOC(=O)N1CCC(NC(=O)c2cnn3c(C(F)(F)F)cc(-c4cccc(OC)c4)nc23)CC1	i
Clc1ccc(-n2ncc3c(NCc4cccs4)ncnc32)cc1	i
OC1CCCCC1Sc1nc2ccccc2s1 (configuration not stated)	i
Cc1cc(C)n(-c2ccc3cccc(NS(C)(=O)=O)c3n2)n1	79
O=C(Cn1nc(Cc2ccncc2)c2ccccc2c1=O)N1CCc2ccccc2C1	i
SMILES	SF-1 inh
CCCOCCOC(=O)c1[nH]c2c(c1C)C(=O)CC(c1cc(OC)ccc1OC)C2 (configuration not stated)	i
c1ccc(CN2CCN(c3ncnc4c3[nH]c3ccccc34)CC2)cc1	50
Cc1cc(/C=c2/sc3nc4ccccc4n3c2=O)c(C)n1-c1ccccn1	85
Cc1cccc(N2CCN(C(=O)CSCc3c(C)noc3C)CC2)c1C	50
Cc1cccc(N=c2oc3cc(O)ccc3cc2C(N)=O)c1	i
Cc1ccc(-c2nsc3c(N4CCC(C(N)=O)CC4)ncnc23)cc1	49
CCOC(=O)Cc1cn2c(=O)cc(CSCC(=O)Nc3ccc(C)c(C)c3)nc2s1	i
CCSc1nnc(NC(=O)c2cc3c(s2)CCCC3)s1	i
O=C(CS(=O)(=O)c1ccccc1)c1ccc2c(c1)OCCO2	i
C=CCn1c(SCc2c(C)noc2C)nc2cc(C(=O)O)ccc2c1=O	i
CC1CCc2nc(NC(=O)Cc3cccs3)sc2C1 (configuration not stated)	i
O=C(Nc1nnc(C2CC2)o1)c1ccc(S(=O)(=O)N2CCCc3ccccc32)cc1	49
COc1ccc(C2NC3=C(CCC3)C3(C#N)C(OC)(OC)N=C(N)C23C#N)cc1 (configuration not stated)	i
O=C(NCCCn1ccnc1)c1cc(-c2cccs2)on1	i
c1ccc2c(c1)oc1c(Nc3ccc(CN4CCOCC4)cc3)ncnc12	i
CN(C)c1ccc(-c2nc3ccccc3n2C)cc1	59
Cc1csc2nc(CNS(=O)(=O)c3ccc(-c4ccccc4)cc3)cn12	i
Cc1c(CCC#N)c(N2CCN(C3CCCCC3)CC2)n2c(nc3ccccc32)c1C#N	i
COc1ccc(-c2nc(C#N)c(NCCc3ccccc3)o2)cc1OC	i
Cc1occc1C(=O)Nc1ccc2c(c1)CCC2	i
CCOC(=O)C1CCN(C(=O)CC(NS(=O)(=O)c2ccc(OC)cc2)C(C)C)CC1 (configuration not stated)	i
Cc1ccc(SCCNC(=O)C(CO)(CO)CO)cc1	i
CC12CCC(C(=O)N3CCN(C(=O)C45CCC(C)(C(=O)O4)C5(C)C)CC3)(OC1=O)C2(C)C	i
CC1=C(c2ccc(C)cc2)S(=O)(=O)N(CC(=O)O)C1=O	i
Cc1c(C(=O)O)sc(=S)n1CCOc1ccccc1	i
SMILES	SF-1 inh
COc1cccc(-n2nc(C(=O)O)c3ccccc3c2=O)c1	i
Cc1ccc(-c2nnc(Nc3ccccc3)o2)cc1	68
O=C(CC(=O)c1ccccc1)Nc1ccc2c(c1)OCCO2	i
CCn1c(-c2ccc(N(C)C)cc2)nc2ccccc21	i
O=C(NCCCN1CCOCC1)c1csc2c1CCCC2	74
Cc1noc(C)c1COC(=O)c1cc2c3ccccc3n(C)c2s1	i
